Compound activity: PubChem, several laboratories
A selection: hits, their analogues and other compounds. The true share with any hit is near 27%.
CYP2C9 act: human CYP2C9 activators, primary screen, biochemical, luminescence; recombinant CYP2C9, luciferin-H conversion; hits give high values; factor 1 = untreated enzyme, 0 = blocked; 96,000 compounds, 1.4% hits; activation factor at 5 µM;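 active = activation factor of 2 or more for CYP2C9 at a 5 µM dose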;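 note: 0 = sulfaphenazole-blocked wells and 1 = vehicle-only wells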
CYP2C19 activ: human CYP2C19 activators, primary screen, biochemical, luminescence; Cytochrome P450 2C19 (Homo sapiens), P33261; recombinant CYP2C19, luciferin-H EGE luminescence; hits give high values; 0 = fully inhibited enzyme, 1 = untreated enzyme; activation factor at 5 µM; 96,000 tested, under 10 active; AID 1025, 2008;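 active = activation factor of at least 2 at 5 µM in the primary screen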;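 note: 0 = wells with 2.5 mM tranylcypromine and 1 = vehicle-only wells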
CYP2C19 inh: blockers of cytochrome P450 2C19 activity – biochemical, luminescence, ADME assay, primary screen; CYP2C19 Supersomes, luciferin-H EGE luminescence, 30 min; inhibition, % at 5 µM; 96,000 compounds, 21% hits; AID 778, 2007;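 active = CYP2C19 inhibition above a set limit at 5 µM in the primary screen, cut at about 50% in these data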;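 note: plate controls were negative control wells for no effect and 2.5 mM tranylcypromine positive control for full effect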
Cav32 inh: Cav3.2 calcium influx blockers – cell-based, Fluo-4 calcium fluorescence, FDSS, MLSMR library, primary screen; Voltage-dependent T-type calcium channel subunit alpha-1H (Homo sapiens), O95180; Cav3.2-expressing cells; hits give low values; B-score at 10 µM; 100,000 compounds, 4% hits; AID 449739, 2010;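 active = single-dose well whose peak fluorescence ratio is a statistical outlier from its plate by either plate-standardised score or position-corrected B-score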
CYP2C9 inh: blockers of cytochrome P450 2C9 activity – biochemical, luminescence, ADME assay, primary screen; P11712; CYP2C9 Supersomes, luciferin-H conversion; inhibition, % at 5 µM; 96,000 compounds, 20% hits; AID 777, 2007;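 active = blocking of liver enzyme CYP2C9 beyond about 50% at 5 µM, limit read from the data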
Numbers without * were called inactive; nt = not tested or not shown.

SMILES	CYP2C9 act	CYP2C19 activ	CYP2C19 inh	Cav32 inh	CYP2C9 inh
O=C(Nc1ccc(S(=O)(=O)Nc2ncccn2)cc1)c1ccco1	1	1.1	-6	0.64	2
Cc1c(-c2nnnn2-c2ccc(F)cc2)cnc2cc3c(cc12)OCO3	0.5	0.7	30	0.8	50
Cc1ccc(-c2noc(C3CCN(C(=O)Nc4ccc(C#N)cc4)CC3)n2)o1	0.4	0.2	83*	-0.77	61*
CCc1nnc(NC(=O)CSc2nnc(-c3ccccc3O)n2-c2ccc(C)cc2C)s1	0.6	0.9	11	-9*	38
CCOC(=O)c1c(C)c2c(n1C)CCC/C2=N\O	0.7	0.4	60*	-0.43	33
Cc1cccc(C)c1NC(=O)COc1cccc(/C=N/NC(=O)C(=O)NCc2ccccc2)c1	1	1	3	-0.55	3
O/N=C/c1ccccc1OCc1ccc(Cl)cc1	0.3	0.5	52*	-2.2	69*
Cn1nc(CC(=O)NCCN2C(=O)CSC2=O)c2ccccc2c1=O	1.2	0.3	70*	-0.0044	-15
COc1ccc(CN2CCCCC2C(=O)Nc2ccc(OC)c(OCC(C)C)c2)cc1OC (configuration not stated)	nt	nt	nt	-1.5	nt
O=C1c2ccccc2C(=O)N1Cc1nc(-c2ccccc2)no1	0.9	0.5	49	0.35	14
CCN=C1SC(CC(=O)NC2CCCCC2)C(=O)N1CC (configuration not stated)	1	0.8	16	0.93	-3
O=C(c1ccc2c(c1)OCO2)N(CC1CCCO1)C1(C(=O)NC2CCCCC2)CCCCC1 (configuration not stated)	0.3	0.3	70*	-3.1	71*
CS(=O)(=O)N1CCC(C(=O)N2CCc3ccccc3C2)CC1	1.2	0.1	95*	0.42	-23
Cc1ccc(-c2nnn(CC(=O)NC3CC4CCC3C4)n2)cc1 (configuration not stated)	0.8	0.9	10	-1.6	24
Cc1ccc(-c2nnn(CC(=O)N3CCN(c4ccccc4)CC3)n2)o1	0.9	0.8	20	-0.51	14
COC(=O)C(Cc1c[nH]c2ccccc12)NC(=O)C(C)C (configuration not stated)	0.9	0.8	18	1.1	8
CCN1CCN(C(=O)c2cc3c(-c4ccc(Cl)cc4)nn(C)c3s2)CC1	1	0.8	20	-0.84	1
COc1cccc(-c2cc(C(F)(F)F)nc(N3CCCCC3)n2)c1	0.9	1.1	-8	-0.72	11
CCCC1S/C(=N/N=C/c2ccc(OC)cc2)N(Cc2ccc(OC)cc2)C1=O (configuration not stated)	1.3	1.4	-39	-3.7*	-31
CCO/C(C)=C1\N=C(c2ccc(Cl)cc2)OC1=O	1	1	0	-1.4	0
Cc1noc(C)c1S(=O)(=O)Nc1ccc(C(=O)NC2CCCCC2)cc1	0.8	1	3	0.94	19
Cc1ccc(S(=O)(=O)NC(CN2CCOCC2)=NCCNS(=O)(=O)c2ccccc2)cc1	0.5	0.7	29	-0.016	52*
O=C(CC1N=C2c3ccccc3N=C(SCc3ccc(F)cc3)N2C1=O)NCc1ccco1 (configuration not stated)	0.7	0.9	12	-1.5	32
N#Cc1c(/N=C/c2ccco2)oc(-c2ccccc2)c1-c1ccccc1	0.3	0.5	49	nt	73*
COc1ccc(C2C(C(=O)c3sc(C)nc3C)=C(O)C(=O)N2CCN(C)C)cc1 (configuration not stated)	1.1	1.1	-6	0.94	-8
S=c1[nH]nc(C2CC2)n1Cc1ccco1	1	1	2	0.67	4
C=C(C)CSc1nncn1/N=C/c1ccc(OC)cc1	0.4	0.4	63*	-6*	55*
O=C(CSc1nc(-c2ccccc2)c(-c2ccccc2)[nH]1)NCCN1C(=O)CSC1=O	0.7	0.4	63*	2.1	34
